Assay results taken from PubChem BioAssay AID488913 (National Center for Advancing Translational Sciences (NCATS), 2010).
Inconclusive results are not listed. A number with no mark means an inactive call. The source made the active and inactive calls. Calls follow the shape of the dose curve; as a rule, active = well fitted inhibition curve with a large enough effect; inconclusive = small, poorly fitted or top-dose-only effect, or effect the other way; inactive = no such curve, though single readings can be large or run the other way.

experiment: Confirmation Concentration-Response Assay for lipid storage modulators: for probe SAR; conditions: Drosophila S3 cells, BODIPY lipid droplet fluorescence, 18-24 h; series mostly up to 46.1 µM; activity change, negative = lipid storage inhibition: at the top concentration
Method in brief: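 Laser-scanning cytometry read BODIPY 493/503 lipid-droplet intensity and its ratio to CellTracker Red cell signal. Beforehand, 5,000 cells/well were exposed 18–24 h at 24 °C to test compound with oleic acid (1 µL, 400 µM). 20 µM Triacsin C defined full inhibition.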

| SMILES | Potency | activity change, negative = lipid storage inhibition [%] |
| --- | --- | --- |
| CCOc1ccc(CCNC(=O)c2cc3sccc3n2Cc2ccc(Cl)c(F)c2)cc1OCC | 0.0063 µM (active) | – |
| CCn1c(C(=O)NCCc2ccc(OC)c(OC)c2)cc2sc(Cl)cc21 | 9.71 µM (active) | – |
| Cc1cc(SCc2sc(-c3ccc(C(F)(F)F)cc3)nc2C)ccc1OCC(=O)O | – | 44.3 |
| O=C(NC1CCCc2c1cnn2-c1ccc(F)cc1F)c1ccc[n+]([O-])c1 (stereo unspecified) | – | -0.966 |
| CCOc1ccc(CCNC(=O)c2cccs2)cc1OCC | – | 37.6 |
| O=C(NC1CCCc2c1cnn2-c1ccccc1F)c1cccc2nccnc12 (stereo unspecified) | 2.74 µM (active) | – |
